High-throughput results (PubChem BioAssay)
Sampled rows, rich in hits. Any-hit rate of the full collection: about 14%.
Pf growth 96h: Primary qHTS for delayed death inhibitors of the malarial parasite plastid, 96 hour incubation. Potency, µM (titrated, usually from 28.7 µM), most hits filed as inhibitors. P. falciparum luciferase reporter growth, 96 h. AID 504834, 2011. 320,000 tested, 6.9% active
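P. falciparum expressing integrated firefly luciferase grown in erythrocytes (2% hematocrit, 0.05% parasitemia final) with compounds for 96 hours at 37 C, 5% CO2. Growth inhibition read as loss of luminescence after adding luciferase detection reagent.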
Marburg entry inh: qHTS for inhibitors of binding or entry into cells for Marburg Virus | Marburg virus pseudotyped entry inhibition, cell reporter | 300,000 tested, 1.8% active | AID 540276, 2011 | Potency, µM (top dose mostly 37.8 µM), most hits filed as inhibitors; calls by dose curve; tested in HEK293 cells
HCV inhibitor: qHTS Assay for Inhibitors of Hepatitis C Virus (HCV). Huh7.5.1 HCVcc-Cre infection, luciferase reporter, 44 h. Potency, µM (highest dose often 41.8 µM), hits mostly inhibitors. 340,000 tested, 3.4% active. AID 651820, 2012
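HCVcc-Cre virus at an moi near 0.5 was added right after compound to cells cultured 4 h from seeding (1,000 cells/well). Luciferase activity was determined 44 h later, 15 min after substrate addition at RT.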
Pf growth 48h: Primary qHTS for delayed death inhibitors of the malarial parasite plastid, 48 hour incubation. Potency, µM (series often up to 28.7 µM), most hits filed as inhibitors. P. falciparum luciferase growth in erythrocytes, 48 h. 310,000 tested, 5.9% active
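A one-generation exposure of luciferase-tagged malaria parasites in RPMI 1640/Albumax erythrocyte culture, 37 C and 5% CO2. Inhibition is inferred from decreased luminescence after adding detection reagent.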
HCMV inh: qHTS Assay for inhibitors of the human cytomegalovirus (HCMV); HFF cells, HCMV-luciferase reporter, 72 h; hits give low values; activity change, negative = inhibition, % at 57.5 µM; 410,000 tested, 4.5% active; in the data active = activity change below about -60%; inconclusive = no clear call, values can overlap the other calls; inactive = above about -39%
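Compounds were evaluated in HFFs infected with an HCMV luciferase reporter virus (MOI 1 PFU/cell). Luciferase in lysates collected 72 h post infection served as the replication measure.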
LASV entry inh: qHTS for Inhibitors of binding or entry into cells for Lassa Virus | Potency, µM (top dose mostly 37.9 µM), actives largely listed as inhibitors | Lassa virus pseudotype entry inhibition, cell reporter | 300,000 tested, 1.2% active; calls by dose curve; tested in HEK293 cells; note: nearly all actives have a fitted effect of over 50% in size
Hits are given with their value; . = inactive; ? = inconclusive; / = no result shown; ! = repeats disagree. Unless noted, calls come from the whole dose curve; as a rule, active = well fitted inhibition curve with a large enough effect; inconclusive = small, poorly fitted or top-dose-only effect, or another doubt; inactive = no such curve, though single readings can be large or run the other way.

SMILES	Pf growth 96h	Marburg entry inh	HCV inhibitor	Pf growth 48h	HCMV inh	LASV entry inh
CCCCOc1cccc(-c2nnc(NC(=O)CSc3ccc(C)cc3)s2)c1	?	.	.	.	-86	0.32µM
CC1=C(C(=O)N2CCN(c3cccc(C)c3C)CC2)C2(CCCCC2)OC1=O	/	.	/	/	.	?
COc1ccc(CCNC(=O)c2ccc(NC(=O)CC3SC(N4CCCC4)=NC3=O)cc2)cc1OC (stereo not drawn)	/	/	.	/	.	/
O=S1(=O)N[C@H](Cc2ccccc2)COc2cc(N3CCOCC3)ccc21	/	/	/	/	.	/
CCN(CC)Cc1c(O)ccc2c1O/C(=C\C=C\c1ccccc1)C2=O	?	/	.	?	?	/
CN(C)C(=O)C[C@@H]1C=C[C@@H](NC(=O)C2CCC2)[C@@H](CO)O1	/	/	/	/	.	/
Cc1nc2c(-c3ccccc3)c(C)nn2c(C)c1CCC(=O)NCc1cccc(Cl)c1	/	.	/	/	.	.
CC(=O)N1c2ccc(S(=O)(=O)N3CCCC(C(=O)Nc4ccc(F)cc4)C3)cc2CC1C (stereo not drawn)	.	/	?	?	-68.2	/
Cc1cccc2c(C(=O)N3CCCCC3)cc(-c3ccccc3)nc12	.	?	?	9.3µM	.	.
CC1CCC2(CC1)NC(=O)N(CC(=O)Nc1ccc(N3CCCCC3)cc1)C2=O (stereo not drawn)	/	/	/	/	.	/
Cc1ccc(/C=N/n2c(COc3ccccc3)n[nH]c2=S)cc1	.	/	?	.	.	/
COc1cccc(C(CCc2cc(OC)c(OC)c(OC)c2)NC(C)=O)c1 (stereo not drawn)	/	.	.	/	.	.
Cc1ccc(C(=O)OCC(=O)NC2CCCC2)cc1C	.	?	.	.	-78	.
COc1ccc(C2SCC(=O)N2c2ccc(F)cc2)cc1 (stereo not drawn)	2.6µM	/	.	.	.	/
Cc1cccc(C(=O)OCC(=O)NC2CCCCCCC2)c1	.	/	.	.	-64	/
COc1ccc(CNC(=O)c2ccc(Cn3nc(C)cc3C)o2)cc1	1.5µM	/	.	.	.	/
COc1cc(/C=C/C(=O)OCC(=O)N2CCCc3ccccc32)ccc1OCC#N	?	/	?	?	.	/
CCOC(=O)C1CCN(C2CCN(Cc3nc(-c4ccccc4)no3)CC2)CC1	1.5µM	.	?	.	.	?
CCOc1ccc(Nc2ccc3nonc3c2[N+](=O)[O-])cc1	.	?	.	.	?	.
COc1ccc(CCn2c(=O)c3cccnc3n(CC(=O)Nc3c(C)cccc3C)c2=O)cc1OC	/	.	/	/	.	/
COc1ccc(S(=O)(=O)c2cn(C)c3cc(N4CCCCCC4)c(F)cc3c2=O)cc1	/	/	/	/	.	.
COC(=O)c1ccc(C(=O)OC)c(NC(=O)CSc2cccc[n+]2[O-])c1	1.17µM	.	.	?	?	/
COc1cc(C2=CN(Cc3ccccc3)CCC2=O)cc(OC)c1OC	/	/	.	/	.	/
CCCN(N=Nc1cccc([N+](=O)[O-])c1)c1cccc([N+](=O)[O-])c1	/	?	1.12µM	.	.	.
CCC(C)(C)NC(=O)c1ccc2c(c1)N(CC(=O)NC1CCCC1)C(=O)C(C)(C)O2	6.57µM	.	.	.	?	.
SMILES	Pf growth 96h	Marburg entry inh	HCV inhibitor	Pf growth 48h	HCMV inh	LASV entry inh
C/C(=N\NC(=O)c1nnn(-c2nonc2N)c1CN(C)c1ccccc1)c1ccccc1O	?	8.9µM	?	.	-100	?
COc1ccccc1Nc1nc(-c2sc(NC(=O)c3ccccc3)nc2C)cs1	?	.	.	?	.	/
COCc1cc2cc3c(cc2c2c(C(=O)OC)c(C(=O)OC)c(C(=O)OC(C)(C)C)n12)OCO3	/	.	/	/	/	?
CCOc1cc(C2C(C#N)=C(N)OC(C)=C2C(C)=O)c(Br)c(Br)c1OC(C)C (stereo not drawn)	8.3µM	.	.	3.3µM	/	?
FC(F)(F)Oc1ccc(Nc2cc3[nH]c(-c4ccccc4)cc3cn2)cc1	/	/	/	/	.	/
COC(=O)N1C[C@H](OCc2cn(-c3cc(Cl)cc(Cl)c3)nn2)[C@H](OCc2cn(-c3cc(Cl)cc(Cl)c3)nn2)C[C@@H]1c1ccccc1Br	/	/	/	/	.	/
CCc1cccc(NC(=O)C2CCCN(c3ncnc4c3nc3n4CCCCC3)C2)c1 (stereo not drawn)	?	?	11µM	?	?	?
CCN(CC)CCNC(=O)c1ccc(NC(=O)Nc2cccc3ccccc23)cc1	9.3µM	?	.	13µM	?	?
CCOc1cc(C(=O)Nc2ccncc2)cc(OCC)c1OCC	?	.	?	5.22µM	.	.
Cc1ccc(C2=Nn3c(COc4ccc(Cl)cc4)nnc3SC2CC(=O)O)cc1 (stereo not drawn)	.	.	.	.	.	?
S=c1[nH]nc(COc2ccccc2)n1/N=C/c1c(Cl)cccc1Cl	.	/	.	/	-103.1	/
CCCCOCC1CN(CCCC)S(=O)(=O)c2c(Oc3ccc(SC)c(C)c3)cccc2O1 (stereo not drawn)	/	/	/	/	.	.
COCCCn1nnnc1SCC(=O)Nc1ccc2c(c1)OCCO2	13.1µM	/	.	.	.	/
CC(C(=O)N1CCCC1)N1CCN(S(=O)(=O)c2ccc(C(C)(C)C)cc2)CC1 (stereo not drawn)	0.465µM	/	.	0.828µM	.	/
N#Cc1ccc(OCc2cn(CC(=O)c3ccc(O)cc3)nn2)cc1	/	/	/	/	/	.
CCn1cc(C(=O)N2CCN(c3cc(Cl)ccc3C)CC2)c(=O)c2cc(S(=O)(=O)N3CCOCC3)ccc21	/	.	/	/	.	.
Cc1[nH]c2ccc(C(=O)OC(C)C(=O)NC3(C#N)CCCCC3)cc2c1C (stereo not drawn)	.	?	14.1µM	?	.	?
CCOc1ccc(-c2c(C)nn3c(C)c(C(=O)NCc4cccc(OC)c4)cnc23)cc1OCC	/	/	/	/	.	.
CC(C)C(NS(=O)(=O)c1c(Cl)cccc1Cl)C(=O)OCC(=O)c1c[nH]c2ccccc12 (stereo not drawn)	4.7µM	?	?	4.1µM	.	?
C=C(C)C1Cc2c(C)nn(-c3nc(C)cc(C)n3)c2C1 (stereo not drawn)	13µM	.	?	?	.	.
O=C(N/N=C/c1ccc(Br)o1)c1cc([N+](=O)[O-])cc([N+](=O)[O-])c1	.	/	.	.	.	/
O=C1C=C(c2ccc3ccccc3c2)C[C@@H](c2ccc(F)cc2)C1	?	/	.	.	.	/
CCCCCC(=O)Nc1ccc(Cc2ccncc2)cc1	12µM	.	.	.	.	.
CC(C)CC1Nc2ncnc(N3CCOCC3)c2N(Cc2ccc(Cl)cc2)C1=O (stereo not drawn)	/	/	.	/	-101!	/
Cc1ccc(NC(=O)CNC(=O)c2ccc(OC(F)F)cc2)cc1S(=O)(=O)N1CCCCCC1	/	/	16µM	/	.	/
CCOC(=O)C(NC(=O)CC)(Nc1sc2c(c1C(=O)OC)CCN(C)C2)C(F)(F)F (stereo not drawn)	.	?	.	?	.	.
